Reference: PubChem BioAssay AID1159580 (chemical genetic matrix, 2015)
Screen size: about 5,500 compounds; about 2,000 (36%) were called active. About 18% were inconclusive and are not listed. Rule as the data show it: active = normalized growth mostly below about 0.91 (no sharp cut-off); inconclusive = no clear call, values can overlap the other calls; inactive = mostly above about 0.92. The list shows a part of the results.

Experiment: chemical genetic growth profiling, strain panel (AID 1159580);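 also: tested at 20 µM; growth read once vehicle control cultures reached saturation at 30 °C; 1 = growth at the plate median or of vehicle wells; lower values mean less growth of the strain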
Details: growth OD
[1] = S. cerevisiae deletion strains, locus YAL013W, strain DEP1, active compounds read low
[2] = S. cerevisiae deletion strains, locus YDL101C, strain DUN1, active compounds read low
[3] = S. cerevisiae deletion strains, locus YHR030C, strain SLT2, active compounds read low
[4] = S. cerevisiae deletion strains, locus YMR263W, strain SAP30, active compounds read low
[5] = S. cerevisiae deletion strains, locus YNL322C, strain KRE1, active compounds read low

Measured: normalized growth

CN(C)/C=C(\C#N)C(=O)Nc1ccc(F)c(Cl)c1
inactive: [1] 0.971 | S. cerevisiae deletion strains, locus YBR229C, strain ROT2, active compounds read low 1.01 | S. cerevisiae deletion strains, locus YCL061C, strain MRC1, active compounds read low 0.978 | [2] 0.981 | S. cerevisiae deletion strains, locus YDR150W, strain NUM1, active compounds read low 0.991 | S. cerevisiae deletion strains, locus YEL061C, strain CIN8, active compounds read low 1.01 | S. cerevisiae deletion strains, locus YGR078C, strain PAC10, active compounds read low 0.992 | [3] 0.983 | S. cerevisiae deletion strains, locus YHR087W, strain rtc3, active compounds read low 1.01 | S. cerevisiae deletion strains, locus YJR043C, strain POL32, active compounds read low 0.97 | S. cerevisiae deletion strains, locus YJR075W, strain HOC1, active compounds read low 1.01 | S. cerevisiae deletion strains, locus YKL190W, strain CNB1, active compounds read low 1.01 | S. cerevisiae deletion strains, locus YLR039C, strain RIC1, active compounds read low 1.07 | S. cerevisiae deletion strains, locus YLR058C, strain SHM2 (second series), active compounds read low 1.01 | S. cerevisiae deletion strains, locus YLR085C, strain ARP6, active compounds read low 0.912 | S. cerevisiae deletion strains, locus YLR262C, strain YPT6, active compounds read low 1.16 | S. cerevisiae deletion strains, locus YML094W, strain GIM5, active compounds read low 0.988 | S. cerevisiae deletion strains, locus YMR219W, strain ESC1, active compounds read low 1.01 | [4] 1 | S. cerevisiae deletion strains, locus YNL128W, strain TEP1, active compounds read low 1 | S. cerevisiae deletion strains, locus YNL153C, strain GIM3, active compounds read low 0.976 | S. cerevisiae deletion strains, locus YNL298W, strain CLA4 (second series), active compounds read low 0.97 | [5] 1.02 | S. cerevisiae deletion strains, locus YNR030W, strain Alg12, active compounds read low 1.01 | S. cerevisiae deletion strains, locus YOL006C, strain TOP1, active compounds read low 0.965 | S. cerevisiae deletion strains, locus YPL055C, strain LGE1, active compounds read low 0.959 | S. cerevisiae deletion strains, locus YPL241C, strain CIN2, active compounds read low 0.977 | S. cerevisiae deletion strains, locus YPR135W, strain CTF4, active compounds read low 0.991 | S. cerevisiae strains, strain wild type, active compounds read low 1.01

Cn1c([N+](=O)[O-])cnc1/C=C(\C#N)C(=O)Nc1ccc(F)cc1
inactive: S. cerevisiae deletion strains, locus YDL108W, strain KIN28, active compounds read low 0.92 | S. cerevisiae deletion strains, locus YDR052C, strain DBF4, active compounds read low 0.936 | S. cerevisiae deletion strains, locus YFL009W, strain cdc4, active compounds read low 0.913 | S. cerevisiae deletion strains, locus YPR106W, strain ISR1, active compounds read low 0.968
active: S. cerevisiae deletion strains, locus YAR019C, strain CDC15, active compounds read low 0.267 | S. cerevisiae deletion strains, locus YBL105C, strain PKC1, active compounds read low 0.368 | S. cerevisiae deletion strains, locus YBR135W, strain CKS1, active compounds read low 0.436 | S. cerevisiae deletion strains, locus YBR136W, strain MEC1, active compounds read low 0.608 | S. cerevisiae deletion strains, locus YBR160W, strain CDC28, active compounds read low 0.639 | S. cerevisiae deletion strains, locus YDL017W, strain CDC7, active compounds read low 0.541 | S. cerevisiae deletion strains, locus YDL028C, strain MPS1, active compounds read low 0.874 | [2] 0.852 | S. cerevisiae deletion strains, locus YDL214C, strain PRR2, active compounds read low 0.37 | S. cerevisiae deletion strains, locus YDR226W, strain ADK1, active compounds read low 0.642 | S. cerevisiae deletion strains, locus YDR477W, strain SNF1, active compounds read low 0.104 | S. cerevisiae deletion strains, locus YER123W, strain YCK3, active compounds read low 0.408 | S. cerevisiae deletion strains, locus YER133W, strain GLC7, active compounds read low 0.3 | S. cerevisiae deletion strains, locus YFL029C, strain CAK1, active compounds read low 0.542 | S. cerevisiae deletion strains, locus YFR019W, strain FAB1, active compounds read low 0.262 | S. cerevisiae deletion strains, locus YFR028C, strain CDC14, active compounds read low 0.2 | S. cerevisiae deletion strains, locus YGR040W, strain KSS1, active compounds read low 0.139 | S. cerevisiae deletion strains, locus YGR052W, strain FMP48, active compounds read low 0.305 | S. cerevisiae deletion strains, locus YGR092W, strain DBF2, active compounds read low 0.118 | [3] 0.234 | S. cerevisiae deletion strains, locus YHR079C, strain IRE1, active compounds read low 0.366 | S. cerevisiae deletion strains, locus YHR082C, strain KSP1, active compounds read low 0.371 | S. cerevisiae deletion strains, locus YHR205W, strain SCH9, active compounds read low 0.0146 | S. cerevisiae deletion strains, locus YIL147C, strain SLN1, active compounds read low 0.741 | S. cerevisiae deletion strains, locus YJL095W, strain BCK1, active compounds read low 0.149 | S. cerevisiae deletion strains, locus YJL157C, strain FAR1, active compounds read low 0.346 | S. cerevisiae deletion strains, locus YJR016C, strain ILV3, active compounds read low 0.436 | S. cerevisiae deletion strains, locus YJR066W, strain TOR1 (second series), active compounds read low 0.116 | S. cerevisiae deletion strains, locus YJR066W, strain TOR1, active compounds read low 0.207 | S. cerevisiae deletion strains, locus YKL048C, strain ELM1, active compounds read low 0.168 | S. cerevisiae deletion strains, locus YKL067W, strain YNK1, active compounds read low 0.43 | S. cerevisiae deletion strains, locus YKL101W, strain HSL1, active compounds read low 0.157 | S. cerevisiae deletion strains, locus YKL193C, strain SDS22, active compounds read low 0.399 | S. cerevisiae deletion strains, locus YKL203C, strain TOR2, active compounds read low 0.119 | S. cerevisiae deletion strains, locus YLR113W, strain HOG1, active compounds read low 0.319 | S. cerevisiae deletion strains, locus YLR133W, strain CKI1, active compounds read low 0.111 | S. cerevisiae deletion strains, locus YLR403W, strain SFP1, active compounds read low 0.0176 | S. cerevisiae deletion strains, locus YML070W, strain DAK1, active compounds read low 0.28 | S. cerevisiae deletion strains, locus YMR001C, strain CDC5, active compounds read low 0.438 | S. cerevisiae deletion strains, locus YMR205C, strain PFK2 (second series), active compounds read low 0.139 | S. cerevisiae deletion strains, locus YMR277W, strain FCP1, active compounds read low 0.347 | S. cerevisiae deletion strains, locus YNL006W, strain LST8, active compounds read low 0.219 | S. cerevisiae deletion strains, locus YNL020C, strain ARK1, active compounds read low 0.119 | S. cerevisiae deletion strains, locus YNL161W, strain CBK1, active compounds read low 0.324 | S. cerevisiae deletion strains, locus YNL183C, strain NPR1, active compounds read low 0.168 | S. cerevisiae deletion strains, locus YNL207W, strain RIO2, active compounds read low 0.635 | S. cerevisiae deletion strains, locus YNL222W, strain SSU72, active compounds read low 0.411 | S. cerevisiae deletion strains, locus YNL307C, strain MCK1 (second series), active compounds read low 0.117 | S. cerevisiae deletion strains, locus YOL078W, strain AVO1, active compounds read low 0.47 | S. cerevisiae deletion strains, locus YOL136C, strain PFK27, active compounds read low 0.431 | S. cerevisiae deletion strains, locus YOR061W, strain CKA2, active compounds read low 0.168 | S. cerevisiae deletion strains, locus YOR119C, strain RIO1, active compounds read low 0.162 | S. cerevisiae deletion strains, locus YOR231W, strain MKK1, active compounds read low 0.418 | S. cerevisiae deletion strains, locus YOR329C, strain SCD5, active compounds read low 0.372 | S. cerevisiae deletion strains, locus YPL031C, strain PHO85, active compounds read low 0.104 | S. cerevisiae deletion strains, locus YPL153C, strain RAD53, active compounds read low 0.112 | S. cerevisiae deletion strains, locus YPL204W, strain HRR25, active compounds read low 0.109 | S. cerevisiae deletion strains, locus YPL209C, strain IPL1, active compounds read low 0.476 | S. cerevisiae deletion strains, locus YPL256C, strain CLN2, active compounds read low 0.448 | S. cerevisiae deletion strains, locus YPR025C, strain CCL1, active compounds read low 0.403

Nc1nc2[nH]c(=O)cnc2c(=O)[nH]1
inactive: [1] 0.996 | S. cerevisiae deletion strains, locus YAL040C, strain CLN3, active compounds read low 1.06 | S. cerevisiae deletion strains, locus YCL061C, strain MRC1 (second series), active compounds read low 0.994 | S. cerevisiae deletion strains, locus YDR363W, strain ESC2, active compounds read low 0.985 | S. cerevisiae deletion strains, locus YER002W, strain NOP16, active compounds read low 0.949 | S. cerevisiae deletion strains, locus YGR229C, strain SMI1, active compounds read low 1.01 | [4] 0.99 | S. cerevisiae deletion strains, locus YNL175C, strain NOP13, active compounds read low 0.983 | S. cerevisiae deletion strains, locus YNL197C, strain WHI3, active compounds read low 0.977 | S. cerevisiae deletion strains, locus YNL224C, strain SQS1, active compounds read low 0.987 | [5] 1.01 | S. cerevisiae deletion strains, locus YOR083W, strain WHI5 (second series), active compounds read low 0.988
